Source: PubChem BioAssay (National Center for Advancing Translational Sciences (NCATS))
In the library only some 12% were active in any assay of this set; here they are far more common.
Sfp PPTase inh: inhibitors of Bacillus subtilis Sfp phosphopantetheinyl transferase; Q9F4F7; Biochemical Sfp PPTase activity, qHTS; Potency, µM, without a hit: largest response in the series, negative = inhibition, actives largely listed as inhibitors; 3.5% of 310,000 active;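 note: the enzyme is Sfp with the accession as filed and its product quenches rhodamine fluorescence; 0% = enzyme reaction without inhibitor and -100% = no enzyme wells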
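Compounds were incubated with enzyme (final 15 nM) for 15 min at room temperature before substrate addition started the reaction. Fluorescence at 525 nm excitation, 598 nm emission was recorded immediately and after 30 minutes.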
PLK1 PBD inh: PLK1 (human) polo-box domain binding inhibition. Potency, µM, for the others: max response, negative = inhibition, usual class: inhibitors. 2.8% of 360,000 active. Plk1 PBD binding of FITC phosphopeptide, fluorescence polarization. AID 720504. P53350; note: series mostly up to about 57 µM; % is set by controls: 0 for no effect and ±100 for the full control effect; nearly all actives have a fitted effect of over 65% in size
HP1b binding inh: blocks HP1-beta chromodomain binding to methylated histone tails; P83916; AlphaScreen HP1-beta / biotin-H3K9me3 peptide binding; Potency, µM (highest dose often 114 µM), inactives show at the highest dose activity change, negative = inhibition, usual class: inhibitors; 0.56% of 390,000 active; note: nearly all actives have a fitted effect of over 70% in size
Target sequence (P83916 whole entry, looked up): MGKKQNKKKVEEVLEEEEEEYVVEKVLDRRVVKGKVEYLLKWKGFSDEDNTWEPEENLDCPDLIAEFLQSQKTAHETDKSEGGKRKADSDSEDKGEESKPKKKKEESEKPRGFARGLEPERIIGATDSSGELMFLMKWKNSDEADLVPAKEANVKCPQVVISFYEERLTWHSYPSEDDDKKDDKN
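Compound inhibition of the preformed complex between 50 nM HP1-beta and 50 nM biotinylated H3K9me3 peptide was read by AlphaScreen. Buffer was PBS pH 7.4 with 0.01% Tween-20. Incubations ran 30 min at room temperature, with 10 ug/mL donor/acceptor beads.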
BAZ2B inh: blocks human BAZ2B | Q9UIF8 | AlphaScreen BAZ2B-H3K14Ac peptide displacement | Potency, µM (top dose mostly 114 µM), without a hit: at the top dose activity change, negative = inhibition, actives largely listed as inhibitors | 4.4% of 360,000 active | AID 504333; note: % is set by controls: 0 for no effect and ±100 for the full control effect; nearly all actives have a fitted effect of over 60% in size
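AlphaScreen displacement: compounds (up to 110uM) incubated 30 min at room temperature with a preformed 50 nM BAZ2B/50 nM biotinylated H3K14Ac peptide complex in PBS pH 7.4 with Tween-20. Donor and acceptor beads at 10 ug/mL final added, 20 min light-protected before reading.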
JMJD2A Tudor inh: JMJD2A Tudor domain (human) inhibition; O75164; 4.4% of 390,000 active; Potency, µM (titrated, usually from 114 µM), for the others: top-dose activity change, negative = inhibition, usual class: inhibitors; AlphaScreen JMJD2A-Tudor / H3K4me3 peptide binding; note: % is set by controls: 0 for no effect and ±100 for the full control effect; nearly all actives have a fitted effect of over 50% in size
G9a inh: G9a (human) methyltransferase inhibition; Q96KQ7; G9a H3K9 monomethylation, AlphaScreen, 2 h; Potency, µM (titrated, usually from 102 µM), for the others: at the highest dose activity, negative = inhibition, actives largely listed as inhibitors; 8.8% of 350,000 active; AID 504332; note: % is set by controls: 0 for no effect and ±100 for the full control effect; nearly all actives have a fitted effect of over 75% in size
Target sequence (Q96KQ7 913-1193 limits assumed): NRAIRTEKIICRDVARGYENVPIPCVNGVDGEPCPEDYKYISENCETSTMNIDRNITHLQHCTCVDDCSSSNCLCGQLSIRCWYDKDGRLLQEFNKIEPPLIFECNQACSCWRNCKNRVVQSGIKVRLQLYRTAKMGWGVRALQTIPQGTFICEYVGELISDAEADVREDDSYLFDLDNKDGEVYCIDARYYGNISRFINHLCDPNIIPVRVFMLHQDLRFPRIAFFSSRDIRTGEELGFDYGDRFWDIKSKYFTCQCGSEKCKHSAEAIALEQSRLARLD
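Chemiluminescent proximity detection of H3K9 monomethylation, read after 10 min bead incubation in the dark. Reaction: 20 nM G9a, 500 nM biotin-H3K9 peptide, 20 uM SAM cofactor, 2 h, room temperature, following 15 min enzyme-compound preincubation.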
An asterisk follows results filed as active; ? = inconclusive; . = no result shown; [ ] = dose if it differs, or a comment. Calls come from the whole dose curve; as a rule, active = well fitted curve in the direction sought with a large enough effect; inconclusive = small, poorly fitted or top-dose-only effect, or another doubt; inactive = no such curve, though single readings can be large; an effect the other way counts as inactive or inconclusive. Potency is the fitted concentration of half-maximal effect.

SMILES	Sfp PPTase inh	PLK1 PBD inh	HP1b binding inh	BAZ2B inh	JMJD2A Tudor inh	G9a inh
C=CCn1c(SCC(=O)NC2CCS(=O)(=O)C2)nc2sc(CC)cc2c1=O (stereo not given)	2%	-3%	26%	-5%	-14%	-2%[59 µM]
CCCCN(CCCNC(=O)c1cc(Nc2ccc(OC)cc2OC)nc2ccccc12)Cc1ccccc1	.	.	-20%	.	?	10µM*
NC(=O)CC(NC(=O)Cc1cccc2ccccc12)c1ccc(NCCCN2CCCC2=O)c([N+](=O)[O-])c1 (stereo not given)	12%	-22%	29%	-34%	-29%	71µM*
CCn1c(=O)c(C(=O)CN(C)CC(=O)Nc2ccccc2Br)c(N)n(Cc2ccccc2)c1=O	.	-3%	26%	1%	-21%	?
Nc1c(S(=O)(=O)O)cc(NC(=O)c2ccccc2)c2c1C(=O)c1ccccc1C2=O	?	21µM*	?	3.5µM*	2.5µM*	?
CNCCOc1ccccc1C(C)(C)C	?	-9%	-44%	?	3.2µM*	13µM*
CCN1CCN(C(=O)Nc2cc(Cl)ccc2OC)CC1	20%	-2%	19%	-15%	-5%	50µM*
COC(=O)c1ccc(C(NC(=O)OCc2ccccc2)/C(=C/[C@@H](C)C(=O)NCc2ccc(OC)c(OC)c2)c2cccnc2)cc1 (stereo not given in full)	16%	.	.	.	.	.
COc1ccc(-c2sc3cc(OC)c(OC)cc3c2C#CC(C)(C)O)cc1	.	2%	28%	?	-26%	13%[0.501 µM]
CC1=C(/C=C/C(C)=C/C=C/C(C)=C/CO)C(C)(C)CCC1	?	-8%	17%	.	-14%	.
O=C(CCCn1c(=O)c2ccccc2n(CC(=O)Nc2ccc(F)cc2F)c1=O)NCc1ccccc1Cl	.	.	-5%	-10%	-18%	5%[59 µM]
C[C@H](CO)N1C[C@H](C)[C@H](CN(C)S(=O)(=O)c2cccc(C#N)c2)OCc2cnnn2CCCC1=O	.	30µM*	.	.	.	.
CCN1C(C)=C(C(=O)OC)C(c2ccccc2)N2C(=O)[C@](O)(C(=O)OC)C(c3ccccc3)C(C(C)=O)=C12 (stereo not given in full)	1%	.	.	.	.	.
Cc1c(C#N)c(O)n(C)c(=O)c1N=Nc1ccc(S(N)(=O)=O)cc1	8%	-4%	9%	-38%	-27%	-11%[59 µM]
O=C1CCCC2(O)C1C(c1cccc(Br)c1)NC(=O)N2Cc1ccccc1 (stereo not given)	?	-26%	51%	30%	7%	45µM*
O=C(Cc1cccs1)N/N=C\c1ccc([N+](=O)[O-])s1	?	3%	6%	?	-28%	-31%
Cc1ccc(-c2csc(N(CCO)CCCn3c(C(F)(F)F)nc4cc(C(F)(F)F)ccc43)n2)cc1	-4%	-17%	4%	?	-35%	25µM*
CN1CCN(C(c2ccc(F)cc2)c2nnnn2Cc2cccs2)CC1 (stereo not given)	-11%	-11%	41%	?	-28%	?
Cc1nc(N)c(C#N)c(-c2ccc3c(c2)OCO3)c1C	5%	0%	37%	-22%	2%	17%[59 µM]
Cc1sc(NC(=O)C2CSC3(C)CCC(=O)N23)nc1-c1ccccc1 (stereo not given)	.	-8%	-5%	?	-33%	50µM*
CSc1ccccc1NC(=O)CN(C)CC(=O)c1c(C)[nH]c2ccccc12	.	-1%	34%	-10%	-25%	?
Cc1ccccc1COc1ccc(/C(O)=C2/C(=O)C(=O)N(CCCn3ccnc3)C2c2ccco2)cc1 (stereo not given)	?	-17%	-3%	-2%	?	32µM*
CC(C)C[C@@H](CC(=O)N[C@@H](CCC(=O)O)CC(=O)O)NC(=O)[C@@H]1CNCC[C@H]1NC(=O)C[C@@H](NC(=O)C[C@H](Cc1c[nH]c2ccccc12)NC(=O)[C@@H]1CCCC[C@H]1N)C(C)C	-17%	.	.	.	.	.
Nc1nc2c(s1)CC(c1ccccc1)CC2 (stereo not given)	2%	?	-2%	?	5%[11.4 µM]	50µM*
CN(C)c1ccc(CNc2nc(-c3ccco3)nn2S(=O)(=O)c2ccc3ccccc3c2)cc1	.	.	?	8.9µM*	8.9µM*	7.9µM*
SMILES	Sfp PPTase inh	PLK1 PBD inh	HP1b binding inh	BAZ2B inh	JMJD2A Tudor inh	G9a inh
Cc1cc(C)cc(NC(=O)CN(c2ccc(F)cc2)S(C)(=O)=O)c1	-21%	11µM*	?	22%	-28%[11.4 µM]	61%[12.7 µM]
Cc1cc(C)c2sc(N(CCN(C)C)C(=O)c3cc(Cl)sc3Cl)nc2c1	-11%	-4%	5%	.	?	45µM*
Cc1cccc(NC(=S)NC(=O)c2ccc(Br)o2)c1C	7%	-3%	5%	?	2%	-10%[59 µM]
Cc1cc(Cl)ccc1C(=O)C1CCCN(C(=O)c2ccoc2)C1 (stereo not given)	-10%	0%	40%	?	-25%	-18%
O=S(=O)(c1cccc(-c2cn3cccnc3n2)c1)N1CCOCC1	-4%	?	32%	-2%	-6%	35µM*
Cc1ccc(/C=N/Nc2nc(Cl)c(Cl)cc2Cl)s1	22%	1%	42%	-6%	7%	-28%
Cc1cccc(-c2nc(Nc3ccc(N4CCOCC4)cc3)c3ccccc3n2)c1	2%	-1%	-35%	25µM*	40µM*	7.1µM*
Cc1cccc(NC(=O)CCc2nc3sc4c(c3c(=O)[nH]2)CCCC4)c1	.	-3%	37%	0%	-6%	2%[59 µM]
O=C(NNS(=O)(=O)c1ccccc1)C1CCN(S(=O)(=O)c2ccccc2)CC1	-13%	?	30%	4%	-4%	22µM*
COc1ccc(CN2CCNC(=O)C2CC(=O)NCC2CCOCC2)c(C)c1C (stereo not given)	-6%	-5%	38%	1%	2%	84%
COC(=O)c1c(NC(=O)CCCOc2cccc(C)c2)sc2c1CCC2	.	.	15%	-7%	23%	9%[59 µM]
CCOC(=O)COc1ccc(/C=C2\NC(=S)N(CC)C2=O)cc1	3%	-15%	30%	-6%	-12%	7%[59 µM]
O=C(Cc1c[nH]c2ccccc12)Nc1cccc(S(=O)(=O)N2CCCCC2)c1	13%	.	.	?	.	45µM*
CC1CCN(C(=O)CN(CCc2ccccc2)S(C)(=O)=O)CC1	7%	-5%	29%	6%	-7%	7%
CN1CCN(c2ncc3nc(CCc4ccccc4)c(=O)n(Cc4ccc(F)cc4)c3n2)CC1	-14%	.	.	.	.	-9%[12.7 µM]
Cc1ccc(C)c(Oc2coc3cc(OC(=O)c4cccs4)ccc3c2=O)c1	.	9.5µM*	-1%	.	-9%[11.4 µM]	.
COc1cccc(-c2cnc(C(O)c3c(C)cccc3C)[nH]2)c1 (stereo not given)	.	-10%	.	.	.	.
